{"source": "PubChem BioAssay AID1159580", "about": "(chemical genetic matrix, 2015)", "test": "chemical genetic growth profiling, strain panel (AID 1159580);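 further: tested at 20 µM; growth read once vehicle control cultures reached saturation at 30 °C; 1 = growth at the plate median or of vehicle wells; lower values mean less growth of the strain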", "conditions": "S. cerevisiae deletion strains, growth OD", "note": "Among all 5,500 compounds or so, about 2,000 (36%) were called active. Inconclusive results (about 18%) are left out. The list shows a part of the results. A number with no mark means an inactive call. No stated cut-off is given here; in the data, active means normalized growth mostly below about 0.91 (no sharp cut-off); inconclusive means no clear call, values can overlap the other calls; inactive means mostly above about 0.92."}
{"compound": "Cc1c(C)c(C)c(C(O)c2ccccc2)c(C)c1C", "note": "(stereo unspecified)", "values": [{"measurement": "normalized growth", "setting": "locus YAR019C, strain CDC15, hits give low values", "result": 1}, {"measurement": "normalized growth", "setting": "locus YBL105C, strain PKC1, hits give low values", "result": 1.01}, {"measurement": "normalized growth", "setting": "locus YBR135W, strain CKS1, hits give low values", "result": 1}, {"measurement": "normalized growth", "setting": "locus YBR136W, strain MEC1, hits give low values", "result": 1}, {"measurement": "normalized growth", "setting": "locus YBR160W, strain CDC28, hits give low values", "result": 1.01}, {"measurement": "normalized growth", "setting": "locus YDL017W, strain CDC7, hits give low values", "result": 1.01}, {"measurement": "normalized growth", "setting": "locus YDL028C, strain MPS1, hits give low values", "result": 1}, {"measurement": "normalized growth", "setting": "locus YDL101C, strain DUN1, hits give low values", "result": 0.998}, {"measurement": "normalized growth", "setting": "locus YDL108W, strain KIN28, hits give low values", "result": 1.01}, {"measurement": "normalized growth", "setting": "locus YDL132W, strain cdc53, hits give low values", "result": 0.998}, {"measurement": "normalized growth", "setting": "locus YDL214C, strain PRR2, hits give low values", "result": 0.858}, {"measurement": "normalized growth", "setting": "locus YDR052C, strain DBF4, hits give low values", "result": 0.989}, {"measurement": "normalized growth", "setting": "locus YDR054C, strain cdc34, hits give low values", "result": 0.991}, {"measurement": "normalized growth", "setting": "locus YDR226W, strain ADK1, hits give low values", "result": 0.993}, {"measurement": "normalized growth", "setting": "locus YDR477W, strain SNF1, hits give low values", "result": 0.846}, {"measurement": "normalized growth", "setting": "locus YER123W, strain YCK3, hits give low values", "result": 0.786}, {"measurement": "normalized growth", "setting": "locus YER133W, strain GLC7, hits give low values", "result": 0.843}, {"measurement": "normalized growth", "setting": "locus YFL009W, strain cdc4, hits give low values", "result": 0.994}, {"measurement": "normalized growth", "setting": "locus YFL029C, strain CAK1, hits give low values", "result": 1}, {"measurement": "normalized growth", "setting": "locus YFR003C, strain YPI1, hits give low values", "result": 1}, {"measurement": "normalized growth", "setting": "locus YFR019W, strain FAB1, hits give low values", "result": 0.868}, {"measurement": "normalized growth", "setting": "locus YFR028C, strain CDC14, hits give low values", "result": 0.997}, {"measurement": "normalized growth", "setting": "locus YGR040W, strain KSS1, hits give low values", "result": 0.862}, {"measurement": "normalized growth", "setting": "locus YGR052W, strain FMP48, hits give low values", "result": 0.75}, {"measurement": "normalized growth", "setting": "locus YGR092W, strain DBF2, hits give low values", "result": 0.703}, {"measurement": "normalized growth", "setting": "locus YHR030C, strain SLT2, hits give low values", "result": "0.442 (active)"}, {"measurement": "normalized growth", "setting": "locus YHR079C, strain IRE1, hits give low values", "result": 0.742}, {"measurement": "normalized growth", "setting": "locus YHR082C, strain KSP1, hits give low values", "result": 0.779}, {"measurement": "normalized growth", "setting": "locus YHR205W, strain SCH9, hits give low values", "result": 0.775}, {"measurement": "normalized growth", "setting": "locus YIL147C, strain SLN1, hits give low values", "result": 1.01}, {"measurement": "normalized growth", "setting": "locus YJL095W, strain BCK1, hits give low values", "result": 0.602}, {"measurement": "normalized growth", "setting": "locus YJL128C, strain PBS2, hits give low values", "result": 0.914}, {"measurement": "normalized growth", "setting": "locus YJL157C, strain FAR1, hits give low values", "result": 0.884}, {"measurement": "normalized growth", "setting": "locus YJR016C, strain ILV3, hits give low values", "result": 1}, {"measurement": "normalized growth", "setting": "locus YJR066W, strain TOR1 (second series), hits give low values", "result": 0.84}, {"measurement": "normalized growth", "setting": "locus YJR066W, strain TOR1, hits give low values", "result": 0.817}, {"measurement": "normalized growth", "setting": "locus YKL048C, strain ELM1, hits give low values", "result": 0.867}, {"measurement": "normalized growth", "setting": "locus YKL067W, strain YNK1, hits give low values", "result": 0.873}, {"measurement": "normalized growth", "setting": "locus YKL101W, strain HSL1, hits give low values", "result": 0.781}, {"measurement": "normalized growth", "setting": "locus YKL193C, strain SDS22, hits give low values", "result": 1}, {"measurement": "normalized growth", "setting": "locus YKL203C, strain TOR2, hits give low values", "result": 0.894}, {"measurement": "normalized growth", "setting": "locus YLR113W, strain HOG1, hits give low values", "result": "0.609 (active)"}, {"measurement": "normalized growth", "setting": "locus YLR133W, strain CKI1, hits give low values", "result": 0.873}, {"measurement": "normalized growth", "setting": "locus YLR403W, strain SFP1, hits give low values", "result": 0.847}, {"measurement": "normalized growth", "setting": "locus YML070W, strain DAK1, hits give low values", "result": 0.75}, {"measurement": "normalized growth", "setting": "locus YMR001C, strain CDC5, hits give low values", "result": 1}, {"measurement": "normalized growth", "setting": "locus YMR205C, strain PFK2 (second series), hits give low values", "result": 0.849}, {"measurement": "normalized growth", "setting": "locus YMR277W, strain FCP1, hits give low values", "result": 1}, {"measurement": "normalized growth", "setting": "locus YNL006W, strain LST8, hits give low values", "result": 1.01}, {"measurement": "normalized growth", "setting": "locus YNL020C, strain ARK1, hits give low values", "result": 0.852}, {"measurement": "normalized growth", "setting": "locus YNL161W, strain CBK1, hits give low values", "result": 1}, {"measurement": "normalized growth", "setting": "locus YNL183C, strain NPR1, hits give low values", "result": 0.696}, {"measurement": "normalized growth", "setting": "locus YNL207W, strain RIO2, hits give low values", "result": 1}, {"measurement": "normalized growth", "setting": "locus YNL222W, strain SSU72, hits give low values", "result": 0.999}, {"measurement": "normalized growth", "setting": "locus YNL307C, strain MCK1 (second series), hits give low values", "result": 0.785}, {"measurement": "normalized growth", "setting": "locus YOL078W, strain AVO1, hits give low values", "result": 1}, {"measurement": "normalized growth", "setting": "locus YOL136C, strain PFK27, hits give low values", "result": 0.84}, {"measurement": "normalized growth", "setting": "locus YOR061W, strain CKA2, hits give low values", "result": 0.844}, {"measurement": "normalized growth", "setting": "locus YOR119C, strain RIO1, hits give low values", "result": 0.915}, {"measurement": "normalized growth", "setting": "locus YOR231W, strain MKK1, hits give low values", "result": 0.785}, {"measurement": "normalized growth", "setting": "locus YOR329C, strain SCD5, hits give low values", "result": 1}, {"measurement": "normalized growth", "setting": "locus YPL031C, strain PHO85, hits give low values", "result": 0.806}, {"measurement": "normalized growth", "setting": "locus YPL153C, strain RAD53, hits give low values", "result": 0.783}, {"measurement": "normalized growth", "setting": "locus YPL204W, strain HRR25, hits give low values", "result": 0.777}, {"measurement": "normalized growth", "setting": "locus YPL209C, strain IPL1, hits give low values", "result": 1}, {"measurement": "normalized growth", "setting": "locus YPL256C, strain CLN2, hits give low values", "result": "0.67 (active)"}, {"measurement": "normalized growth", "setting": "locus YPR025C, strain CCL1, hits give low values", "result": 1.01}, {"measurement": "normalized growth", "setting": "locus YPR106W, strain ISR1, hits give low values", "result": 0.977}, {"measurement": "normalized growth", "setting": "locus YPR111W, strain DBF20, hits give low values", "result": 0.967}, {"measurement": "normalized growth", "setting": "strain NNK1, hits give low values", "result": 0.972}, {"measurement": "normalized growth", "setting": "strain TSCII, hits give low values", "result": 1}]}
